Assay results as given in PubChem BioAssay AID1233 (SRMLSC, 2008).
Results with a measured potency or affinity are listed apart. Active and inactive are the calls of the source.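 How the source made its calls: active means a dose-response curve fit returns a half-maximal inhibitory concentration, extrapolated values included; inactive means the fit returns no such concentration.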

Molecular target: HMG-CoA reductase [Enterococcus faecalis] (UniProt Q9FD70)
Experiment: inhibitors of E. faecalis class II HMGR, confirmation, biochemical, Enterococcus faecalis (AID 1233)
Conditions: purified E. faecalis HMGR, NADPH absorbance 340 nm kinetics; series mostly up to 100 µM

outcome, inactive:
O=C1c2ccccc2C(=O)N1CCC(O)C[N+](=O)[O-] (centres undefined), Cc1[nH][nH]c(=O)c1C(c1c(C)[nH][nH]c1=O)c1cn(Cc2ccc(Cl)c(Cl)c2)c2ccccc12, Cc1cc(C=O)c2c(c1)C=CC1(Oc3ccccc3C(=O)N1C)O2 (centres undefined), O=C(COC(=O)Cc1c(Cl)cccc1Cl)NCCC1=CCCCC1, CCN(CC)c1ccc(/C=N/NS(=O)(=O)c2cccc([N+](=O)[O-])c2)cc1, COCc1c(C(=O)Nc2nc(C)cs2)oc2ccccc12, O=C(CCCn1ncn2c(cc3occc32)c1=O)N1CCc2ccccc2C1, O=C1CN(C(=O)CSc2nc3cc(Cl)ccc3c(=O)n2Cc2ccccc2)c2ccccc2N1, CCOCC(=O)OCC(=O)Nc1cc(OC)c([N+](=O)[O-])cc1C, Cc1ccc(-c2noc(CSc3nnc(Cc4ccccc4)n3-c3ccc(Cl)cc3)n2)cc1, COc1ccccc1C(=O)N/C(=C/c1ccc(Br)cc1)C(=O)NCC(=O)O, O=C(CCS(=O)(=O)c1cccc2nonc12)Nc1cccc2c1CCCC2, CCCCC(=O)Nc1nnc(C2=COCCO2)o1, CCN1C(=O)/C(=C\C=C\c2ccccc2[N+](=O)[O-])SC1=S, COc1ccc(CCNC(=O)CCNC(=O)c2ccc(Cl)cc2)cc1OC, CC(=O)Oc1ccccc1-c1nc(C)nc(N(C)C(C)=O)n1, CCOc1ccc(-c2[nH]ncc2Oc2ccccc2OCC)c(O)c1, CCOc1ccc(OCCCC(=O)Nc2nc3ccccc3[nH]2)cc1, CCOC(=O)c1cc2c(ccn2C)n1CC(=O)N1CCN(c2cccc(C(F)(F)F)c2)CC1
